The results in this text go back to PubChem BioAssay (NCATS).

SMILES strings stand for the structures. A number with no mark means an inactive call. Records with an inconclusive call do not appear. Active and inactive are the calls of the source. Unless noted, the call rests on the fitted dose curve; in most records, active means well fitted curve in the direction sought with a large enough effect; inconclusive means small, poorly fitted or top-dose-only effect, or another doubt; inactive means no such curve, though single readings can be large; an effect the other way counts as inactive or inconclusive.

One test has as its target Furin (Homo sapiens) (UniProt P09958). In words: Furin counterscreen qHTS for Zika virus inhibitors (AID 1347149). Further: nearly all actives have a fitted effect of over 70% in size. Further: potency means the concentration at half of the fitted maximal effect.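 On activity change, negative = inhibition: purified recombinant full-length human furin enzyme at 5 nM; fluorescence gain from furin cutting a BOC-RVRR-AMC peptide substrate over 15 min; top concentration of the series differs between compounds; plate controls were no-inhibitor control for no effect and no-enzyme control for full effect.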 An outline of the steps:
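Counterscreen measures cleavage of 2 microM BOC-RVRR-AMC, below its ~15 microM Km, by 5 nM full-length human furin at pH 7.0 after a 15-min compound preincubation. Inhibition derives from the 15-min fluorescence increase at 37C.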

Test [1] in a line: Confirmatory screen GU Rhodamine qHTS for Zika virus inhibitors qHTS (AID 1347157). Further: nearly all actives have a fitted effect of over 70% in size. Further: potency means the concentration at half of the fitted maximal effect.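 On activity change, negative = inhibition: plate controls were no-inhibitor wells for no effect and no-enzyme wells for full effect.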 Put shortly:
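Percent inhibition derives from the 15-min fluorescence change (ex 480, em 540 nm), normalized to no-enzyme and no-inhibitor wells. Reactions contained 25 nM NS2B-NS3 complex and 1.5 microM substrate in 10 mM Tris-HCl pH 8.0.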

Test [2] has as its system Zika virus NS2B-NS3 protease (linked construct). In words: Confirmatory screen NINDS AMC qHTS for Zika virus inhibitors (AID 1347152). Further: nearly all actives have a fitted effect of over 70% in size. Further: potency means the concentration at half of the fitted maximal effect. An outline of the steps: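 Purified NS2B-NS3 protease with NS2B hydrophilic domain linked to NS3 protease domain by flexible linker, 1 nM final in 10 mM Tris-HCl pH 8.0, 0.01% Tween 20. Compounds preincubated 15 min, room temperature; Bz-Nle-KRR-AMC 10 microM (Km 18.3 µM); 15-min fluorescence change, 4-parameter Hill fit.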

Test [3] can be described thus: Confirmatory screen NINDS Rhodamine qHTS for Zika virus inhibitors (AID 1347161). Further: nearly all actives have a fitted effect of over 60% in size. Further: potency means the concentration at half of the fitted maximal effect.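 On activity change, negative = inhibition: purified Zika NS2B-NS3 protease with linked NS2B cofactor domain and Rhodamine110 peptide substrate; series mostly up to about 110 µM; plate controls were no-inhibitor control for no effect and no-enzyme control for full effect.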 Put shortly: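 In 10 mM Tris-HCl pH 8.0 containing 0.01% Tween 20, linked NS2B-NS3 protease (25 nM final) is exposed to test compounds for 15 min. Cleavage of 1.5 microM Rhodamine110 substrate is tracked by fluorescence over 15 min.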
The subject of test [4] is Zika virus NS2B-NS3 protease (linked). In words: 384 well plate NINDS AMC confirmatory qHTS for Zika virus inhibitors (AID 1347163). Further: nearly all actives have a fitted effect of over 50% in size. Further: potency means the concentration at half of the fitted maximal effect.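 On activity change, negative = inhibition: linked protease at 5 30 or 60 nM final depending on run; fluorescence of AMC released from Ac-VKTGKR-AMC peptide cleaved by the protease; top concentration of the series differs between compounds; 0% = no-inhibitor control and -100% = no-enzyme control.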 An outline of the steps:
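Fluorescence at 355/460 nm was read after 25 minutes of cleavage of 30 microM Ac-VKTGKR-AMC at room temperature, in the dark. Before substrate addition, compounds (up to 1 mM final) sat ~15 minutes with 5, 30 or 60 nM linked protease. Signals were normalized to no-enzyme and no-inhibitor wells.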

Test [5] has as its system Zika virus NS2B-NS3 protease (linked construct). Briefly: 384 well plate NINDS Rhodamine confirmatory qHTS for Zika virus inhibitors (AID 1347164).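 Further: fluorescence from protease cleavage of Ac-LKRR-rhodamine 110 substrate; nearly all actives have a fitted effect of over 65% in size.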 Further: potency means the concentration at half of the fitted maximal effect. Put shortly:
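Linked protease at a final 5 nM, 30 nM or 60 nM was preincubated ~15 min with compounds, then given 10 microM Ac-LKRR-Rhodamine 110. Fluorescence (ex 485/em 538 nm) after 25 min in the dark at room temperature.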

The nature of test [6]: Tertiary RLuc qRT-PCR qHTS assay for Zika virus inhibitors (AID 1347169). Further: top concentration of the series differs between compounds; on the % scale 0 is the no-effect control and ±100 the full control effect; nearly all actives have a fitted effect of over 55% in size. An outline of the steps:
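Vero cells (1,000 per well) plated overnight at 37 degrees C, treated with compound in DMSO, then infected with recombinant ZIKV-RLuc (Cambodian) at MOI 1-2 for 48-72 hrs. Live-cell Renilla luciferase substrate added; luminescence read after 1-1.5 hrs.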

For test [7], the target named is Glucocorticoid receptor (Homo sapiens) (UniProt P04150). Briefly: GR-GFP Redistribution (AID 450;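 active means compounds whose dose series gives a full or clear partial fitted curve of increased nuclear translocation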; further: potency means the concentration at half of the fitted maximal effect). Conditions: U2OS GR-GFP nuclear translocation, laser cytometry, 2 h.
Test [8] has as its target Mitogen-activated protein kinase 10 (Mus musculus) (UniProt Q61831). In words: JNK3 AlphaScreen Assay (AID 530; active means well fitted curve in either direction with a large enough effect, not every such curve was filed as active;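 further: kinase came from lysate of stimulated human HepG2 cells; signal reports phosphorylation of biotinylated GST-cJun 1-79 at Ser73 with 10 µM ATP; series mostly up to about 57 µM; on the % scale 0 is the no-effect control and ±100 the full control effect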). An outline of the steps: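 Phosphorylation of biotinylated GST-cJun(1-79) at Ser73 is measured by AlphaScreen proximity luminescence. Enzyme is JNK3 in HepG2 lysates activated with interleukin-1beta and tumor necrosis factor alpha; ATP is 10 uM final.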
Test [9] has as its target Cytochrome P450 3A4 (Homo sapiens) (UniProt P08684). Briefly: qHTS Assay for Activators of Cytochrome P450 3A4 (AID 885). Further: nearly all actives have a fitted effect of over 65% in size. An outline of the steps:
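Human CYP3A4 dealkylates Luciferin-PPXE to luciferin, which luciferase detection converts to light. Substrate was at its KM (25uM), buffer 200mM KPO4, reaction 60 min at RT.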

Test [10] has as its target DNA dC->dU-editing enzyme APOBEC-3G (Homo sapiens) (UniProt Q9HC16). Briefly: qHTS for inhibitors of Vif-A3G interactions: Validation (AID 588379). Further: 0% is about no effect. Put shortly: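 Yellow fluorescence (Ex 488, Em 500-530) of Vif-coexpressing HeLa A3G-eYFP cells, scanned by Acumen cytometer, reports blocked A3G degradation. Cells plated at 700/well overnight at 37 deg C before compound addition, then a further overnight compound incubation at 37 deg C.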

The test system of test [11] is Zika virus NS2B-NS3 protease. In words: Primary screen GU AMC qHTS for Zika virus inhibitors (AID 1347154). Further: potency means the concentration at half of the fitted maximal effect; nearly all actives have a fitted effect of over 70% in size. Put shortly:
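Unlinked Zika NS2B hydrophilic domain/NS3 protease domain noncovalent complex (25 nM final) in 10 mM Tris-HCl pH 8.0, 0.01% Tween 20, with AMC peptide substrate. Fluorescence (ex 340, em 450 nm) change over 15 min, room temperature; percent inhibition fitted to 4-parameter Hill equation.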

Test [12] is described as follows: HepG2 cells viability qHTS for Zika virus inhibitors (AID 1347168). Further: on the % scale 0 is the no-effect control and ±100 the full control effect. Put shortly:
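To flag cytotoxic protease inhibitors, viability is measured by ATP-dependent luminescence (CellTiter Glo) after cells attached overnight receive compound for 24 to 48 hours in DMEM with 4% FBS.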

Test [13] has as its target Rap guanine nucleotide exchange factor 3 (Homo sapiens) (UniProt O95398). In words: Confirmatory qHTS for antagonist of cAMP-regulated guanine nucleotide exchange factor 3 (EPAC1) (AID 1645880).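 Further: plate controls were DMSO only for no effect and full effect of the ATA control for full effect; nearly all actives have a fitted effect of over 55% in size.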 An outline of the steps:
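Released BODIPY-GDP fluoresces less than Rap1-bound BODIPY-GDP; the signal is followed at 480/540 nm at 5-min intervals over 30 min, after 5 min at room temperature. Reactions contain 100 nM EPAC1, 250 nM RAP1B-BODIPY-GDP and 50 uM GDP; results are normalized to ATA and DMSO.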

The target is the same in test [14]. Briefly: Confirmatory qHTS for agonist of cAMP-regulated guanine nucleotide exchange factor 3 (EPAC1) (AID 1645881).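 Further: EPAC1 catalysed release of BODIPY-GDP from Rap1B seen as fluorescence loss; 100% = effect of cAMP agonist control; nearly all actives have a fitted effect of over 75% in size.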
In test [15] the target is Rap guanine nucleotide exchange factor 4 (Homo sapiens) (UniProt Q8WZA2). Briefly: Confirmatory qHTS for antagonist of cAMP-regulated guanine nucleotide exchange factor 4 (EPAC2) (AID 1645885). Further: on the % scale 0 is the no-effect control and ±100 the full control effect; nearly all actives have a fitted effect of over 25% in size.
Test [16] in a line: ZIKV-mCherry secondary qHTS for Zika virus inhibitors (AID 1347158). Further: potency means the concentration at half of the fitted maximal effect. On activity change, negative = inhibition: top concentration of the series differs between compounds. Put shortly: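 Compounds were tested in Vero monkey kidney cells infected with recombinant mCherry-expressing Zika virus at MOI 1 for 48-72 h at 37 °C. Fixed cells were nuclear-stained and imaged, and infection rate was taken as the fraction of mCherry-positive cells.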
Test [17] concerns the target Cytochrome P450 3A4 (Homo sapiens) (UniProt P08684). In words: qHTS Assay for Inhibitors and Substrates of Cytochrome P450 3A4 (AID 884). Further: potency means the concentration at half of the fitted maximal effect; nearly all actives have a fitted effect of over 50% in size. Put shortly:
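Luminescent readout of luciferin produced by CYP3A4 (20 nM) dealkylation of Luciferin-PPXE, 25 uM (its KM). NADPH-driven reaction ran 60 min at RT after 10 min compound preincubation; data scaled to 57 uM ketoconazole as 100% inhibition.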

The nature of test [18]: Confirmation and Secondary Assay for Modulators of Hemoglobin Beta Chain Splicing at IVS2 654 locus (AID 910).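 Further: per-well total GFP intensity by laser scanning cytometry after 2-day treatment; % of control where 0% means no effect.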 An outline of the steps:
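HeLa cells stably carrying EGFP interrupted by mutant beta-globin IVS2-654 intron (CMV-driven) were treated with compound for 2 days at 37C; corrected splicing was scored as total peak GFP intensity per well (488 nm excitation, 500-520 nm emission).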

In test [19] the target is Ubiquitin carboxyl-terminal hydrolase 1 (Homo sapiens) (UniProt O94782). Briefly: Inhibitors of USP1/UAF1: Pilot qHTS (AID 504865). Further: potency means the concentration at half of the fitted maximal effect; nearly all actives have a fitted effect of over 35% in size. An outline of the steps:
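USP1/UAF1 complex (1nM) preincubated with compound 15 min at room temperature, then Ub-Rho substrate (150nM final) added. Fluorescence read kinetically at 480/540 nm, 6 reads every 60 seconds. Buffer: 50mM HEPES pH 7.8, 0.5mM EDTA, 0.1 mg/ml BSA, 1mM TCEP, 0.01% Tween-20.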

The target of test [20] is Tyrosyl-DNA phosphodiesterase 1 (Homo sapiens) (UniProt Q9NUW8). In words: Confirmation Assay for Inhibitors of Tyrosyl-DNA Phosphodiesterase (TDP1) (AID 489007). Further: potency means the concentration at half of the fitted maximal effect; nearly all actives have a fitted effect of over 40% in size. The following applies: recombinant human TDP1 enzymatic activity, dose-response. An outline of the steps:
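Compounds are preincubated 15 min at room temperature with 1 nM recombinant human Tdp1. The reaction starts on adding 15 nM FITC-phosphotyrosine DNA substrate, runs 5 min, and is detected by AlphaScreen beads after 10 min.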

Test [21] concerns Zika virus NS2B-NS3 protease (unlinked complex). In words: Confirmatory screen GU AMC qHTS for Zika virus inhibitors (AID 1347153). An outline of the steps:
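Unlinked NS2B-NS3 complex (25 nM) in 10 mM Tris-HCl pH 8.0, 0.01% Tween 20 preincubated 15 min with compound, then 10 microM Bz-Nle-KRR-AMC (Km 18.3 µM). Fluorescence change over 15 min, normalized, Hill-fitted.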

Furin (Homo sapiens), sequence (P09958 whole entry, looked up): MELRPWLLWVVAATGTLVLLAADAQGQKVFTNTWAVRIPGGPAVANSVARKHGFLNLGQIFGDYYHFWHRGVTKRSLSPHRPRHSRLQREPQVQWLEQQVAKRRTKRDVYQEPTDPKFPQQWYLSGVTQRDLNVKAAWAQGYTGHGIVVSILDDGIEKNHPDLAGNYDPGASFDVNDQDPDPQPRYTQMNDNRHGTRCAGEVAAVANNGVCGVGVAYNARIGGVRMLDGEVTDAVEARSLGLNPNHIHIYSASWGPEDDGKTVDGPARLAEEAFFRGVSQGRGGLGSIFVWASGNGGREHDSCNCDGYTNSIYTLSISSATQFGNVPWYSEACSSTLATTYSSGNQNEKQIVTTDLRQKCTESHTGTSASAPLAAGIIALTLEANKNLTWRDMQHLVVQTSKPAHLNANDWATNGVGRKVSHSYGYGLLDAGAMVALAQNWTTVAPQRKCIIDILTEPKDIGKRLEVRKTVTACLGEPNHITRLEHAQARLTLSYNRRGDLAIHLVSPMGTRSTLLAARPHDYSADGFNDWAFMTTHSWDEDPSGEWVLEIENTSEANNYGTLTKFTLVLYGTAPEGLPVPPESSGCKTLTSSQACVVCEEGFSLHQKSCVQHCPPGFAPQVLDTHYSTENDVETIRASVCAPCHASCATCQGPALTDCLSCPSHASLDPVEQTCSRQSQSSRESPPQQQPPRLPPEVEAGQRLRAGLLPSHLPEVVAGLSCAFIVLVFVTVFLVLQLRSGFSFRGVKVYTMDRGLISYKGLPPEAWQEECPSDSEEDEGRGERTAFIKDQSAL
Cytochrome P450 3A4 (Homo sapiens), sequence (P08684 whole entry, looked up): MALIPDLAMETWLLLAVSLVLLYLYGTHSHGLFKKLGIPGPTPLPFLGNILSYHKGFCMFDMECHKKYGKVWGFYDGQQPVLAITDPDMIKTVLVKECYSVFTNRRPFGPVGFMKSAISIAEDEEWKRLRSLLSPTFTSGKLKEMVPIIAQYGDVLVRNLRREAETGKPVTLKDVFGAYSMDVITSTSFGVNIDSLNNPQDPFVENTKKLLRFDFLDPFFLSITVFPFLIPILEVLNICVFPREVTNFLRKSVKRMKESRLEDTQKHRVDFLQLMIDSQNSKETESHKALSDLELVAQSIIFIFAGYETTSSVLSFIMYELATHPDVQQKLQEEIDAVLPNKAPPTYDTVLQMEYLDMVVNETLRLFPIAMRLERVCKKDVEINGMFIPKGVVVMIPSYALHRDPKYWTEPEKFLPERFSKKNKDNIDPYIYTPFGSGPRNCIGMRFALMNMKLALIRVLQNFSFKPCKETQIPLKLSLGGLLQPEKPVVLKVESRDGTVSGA
Rap guanine nucleotide exchange factor 3 (Homo sapiens), sequence (O95398 whole entry, looked up): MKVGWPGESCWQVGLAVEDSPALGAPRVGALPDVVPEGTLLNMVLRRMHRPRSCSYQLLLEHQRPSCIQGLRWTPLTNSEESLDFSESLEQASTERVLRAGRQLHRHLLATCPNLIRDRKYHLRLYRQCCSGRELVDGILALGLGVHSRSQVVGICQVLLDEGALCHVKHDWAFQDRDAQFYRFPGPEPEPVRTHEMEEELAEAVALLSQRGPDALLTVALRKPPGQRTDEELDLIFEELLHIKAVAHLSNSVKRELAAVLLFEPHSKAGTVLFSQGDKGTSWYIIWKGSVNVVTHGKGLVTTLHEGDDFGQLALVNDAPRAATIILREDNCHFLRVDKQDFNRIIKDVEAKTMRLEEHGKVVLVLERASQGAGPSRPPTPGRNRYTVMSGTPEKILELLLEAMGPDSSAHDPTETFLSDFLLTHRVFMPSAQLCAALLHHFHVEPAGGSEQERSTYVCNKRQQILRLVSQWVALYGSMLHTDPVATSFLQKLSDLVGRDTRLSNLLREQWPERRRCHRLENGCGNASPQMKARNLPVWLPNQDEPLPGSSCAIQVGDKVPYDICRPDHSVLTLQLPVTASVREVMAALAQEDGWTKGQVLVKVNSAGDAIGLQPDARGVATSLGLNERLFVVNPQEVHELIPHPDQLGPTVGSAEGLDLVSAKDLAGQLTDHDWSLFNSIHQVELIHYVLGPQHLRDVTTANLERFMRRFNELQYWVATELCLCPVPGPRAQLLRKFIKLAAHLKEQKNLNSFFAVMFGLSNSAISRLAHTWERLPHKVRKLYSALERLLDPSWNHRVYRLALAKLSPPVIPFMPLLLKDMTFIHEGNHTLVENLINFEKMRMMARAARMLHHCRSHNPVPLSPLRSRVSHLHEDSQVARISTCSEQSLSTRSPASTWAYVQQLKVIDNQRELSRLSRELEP
Rap guanine nucleotide exchange factor 4 (Homo sapiens), sequence (Q8WZA2 whole entry, looked up): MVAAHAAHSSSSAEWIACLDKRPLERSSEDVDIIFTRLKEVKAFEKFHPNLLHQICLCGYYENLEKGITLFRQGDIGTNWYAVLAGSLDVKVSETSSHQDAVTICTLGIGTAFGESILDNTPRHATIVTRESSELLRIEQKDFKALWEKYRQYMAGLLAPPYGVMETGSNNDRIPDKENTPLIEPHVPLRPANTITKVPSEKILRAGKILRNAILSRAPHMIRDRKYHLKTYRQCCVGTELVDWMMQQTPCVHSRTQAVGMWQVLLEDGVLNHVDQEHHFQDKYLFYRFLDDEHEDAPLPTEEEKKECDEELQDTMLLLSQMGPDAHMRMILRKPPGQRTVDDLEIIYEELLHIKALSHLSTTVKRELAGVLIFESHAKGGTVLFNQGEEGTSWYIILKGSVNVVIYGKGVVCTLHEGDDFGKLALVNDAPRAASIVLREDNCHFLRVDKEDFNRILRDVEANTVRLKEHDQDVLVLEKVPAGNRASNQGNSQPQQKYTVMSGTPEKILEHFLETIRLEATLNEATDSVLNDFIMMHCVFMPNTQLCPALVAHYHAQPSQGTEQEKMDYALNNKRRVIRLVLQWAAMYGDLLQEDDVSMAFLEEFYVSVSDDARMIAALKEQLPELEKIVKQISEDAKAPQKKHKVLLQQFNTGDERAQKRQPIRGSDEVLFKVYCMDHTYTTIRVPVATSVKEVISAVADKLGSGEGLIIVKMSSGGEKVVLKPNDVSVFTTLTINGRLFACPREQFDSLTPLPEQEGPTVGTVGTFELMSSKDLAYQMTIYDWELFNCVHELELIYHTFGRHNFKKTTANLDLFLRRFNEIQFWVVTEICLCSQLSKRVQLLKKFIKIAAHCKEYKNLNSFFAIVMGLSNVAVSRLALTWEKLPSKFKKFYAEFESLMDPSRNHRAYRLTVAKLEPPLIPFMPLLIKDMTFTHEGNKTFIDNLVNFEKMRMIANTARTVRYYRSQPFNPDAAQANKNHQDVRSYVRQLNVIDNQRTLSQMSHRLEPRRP
Glucocorticoid receptor (Homo sapiens), sequence (P04150 whole entry, looked up): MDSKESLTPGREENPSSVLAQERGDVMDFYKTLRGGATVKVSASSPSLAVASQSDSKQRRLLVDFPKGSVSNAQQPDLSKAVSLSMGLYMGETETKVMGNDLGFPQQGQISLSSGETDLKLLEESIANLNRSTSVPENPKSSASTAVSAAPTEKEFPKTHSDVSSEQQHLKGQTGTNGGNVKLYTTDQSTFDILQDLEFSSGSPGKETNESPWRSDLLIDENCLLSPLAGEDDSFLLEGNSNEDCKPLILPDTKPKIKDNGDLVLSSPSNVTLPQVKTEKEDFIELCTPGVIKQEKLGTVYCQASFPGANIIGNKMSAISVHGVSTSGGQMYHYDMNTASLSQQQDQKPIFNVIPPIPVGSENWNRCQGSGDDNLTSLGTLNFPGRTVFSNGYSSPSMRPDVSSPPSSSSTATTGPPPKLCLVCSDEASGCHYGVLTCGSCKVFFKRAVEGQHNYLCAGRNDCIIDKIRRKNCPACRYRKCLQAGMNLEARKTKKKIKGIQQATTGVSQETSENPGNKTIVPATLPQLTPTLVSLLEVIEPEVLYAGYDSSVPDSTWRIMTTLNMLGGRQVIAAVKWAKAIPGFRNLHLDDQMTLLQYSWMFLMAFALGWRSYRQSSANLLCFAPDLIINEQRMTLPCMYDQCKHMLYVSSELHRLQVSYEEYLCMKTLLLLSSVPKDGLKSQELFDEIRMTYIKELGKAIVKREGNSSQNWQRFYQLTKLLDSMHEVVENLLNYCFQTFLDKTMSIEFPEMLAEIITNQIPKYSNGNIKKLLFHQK
Tyrosyl-DNA phosphodiesterase 1 (Homo sapiens), sequence (Q9NUW8 whole entry, looked up): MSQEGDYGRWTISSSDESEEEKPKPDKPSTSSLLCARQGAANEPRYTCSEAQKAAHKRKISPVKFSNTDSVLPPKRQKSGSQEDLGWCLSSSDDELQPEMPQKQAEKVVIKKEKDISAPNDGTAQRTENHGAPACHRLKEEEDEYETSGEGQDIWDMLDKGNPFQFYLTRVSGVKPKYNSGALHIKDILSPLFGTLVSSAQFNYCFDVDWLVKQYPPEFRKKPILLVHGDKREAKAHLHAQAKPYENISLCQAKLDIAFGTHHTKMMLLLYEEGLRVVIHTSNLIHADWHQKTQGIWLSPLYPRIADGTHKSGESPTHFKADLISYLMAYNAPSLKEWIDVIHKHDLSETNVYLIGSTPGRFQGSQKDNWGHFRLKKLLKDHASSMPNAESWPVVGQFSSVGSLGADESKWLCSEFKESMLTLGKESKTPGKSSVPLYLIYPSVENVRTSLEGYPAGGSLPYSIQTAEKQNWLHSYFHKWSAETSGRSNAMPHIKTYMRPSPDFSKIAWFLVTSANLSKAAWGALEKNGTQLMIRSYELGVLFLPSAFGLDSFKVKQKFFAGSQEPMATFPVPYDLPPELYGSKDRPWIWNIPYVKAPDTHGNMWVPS
DNA dC->dU-editing enzyme APOBEC-3G (Homo sapiens), sequence (Q9HC16 whole entry, looked up): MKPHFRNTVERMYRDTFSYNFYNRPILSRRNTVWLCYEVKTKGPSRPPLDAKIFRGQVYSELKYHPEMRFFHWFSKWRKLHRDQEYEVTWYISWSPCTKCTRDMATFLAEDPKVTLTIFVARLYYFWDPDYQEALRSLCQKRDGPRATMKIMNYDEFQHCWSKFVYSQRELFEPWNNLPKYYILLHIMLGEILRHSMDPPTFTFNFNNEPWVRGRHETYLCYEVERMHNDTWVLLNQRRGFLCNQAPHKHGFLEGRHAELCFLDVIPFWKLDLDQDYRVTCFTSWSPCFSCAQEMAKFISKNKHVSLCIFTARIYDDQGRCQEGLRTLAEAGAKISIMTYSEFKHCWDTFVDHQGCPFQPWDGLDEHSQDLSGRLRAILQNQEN

Turning to `O=C(Nc1ccc(C(=O)OCc2cc(=O)n3c4c(sc3n2)CCCC4)cc1)c1cccc(F)c1`, in the test with Furin (Homo sapiens), the Potency was 46.9 µM (active). Moreover, in test [1], the Potency result was “inactive”.

Consider `Cc1ccc(C(=O)Nc2ccc(C(=O)OCc3cc(=O)n4nc(C5CC5)sc4n3)cc2)cc1`, for which the Potency result (in the test with Furin (Homo sapiens); in test [1]) was “inactive” in each case.

Regarding `Nc1cc(N)c(N=Nc2ccc(S(=O)(=O)Nc3nccs3)cc2)cc1N=Nc1ccc(S(=O)(=O)Nc2nccs2)cc1`, the Potency was 39.8 µM (active) with Furin (Homo sapiens); 12.6 µM (active) in test [2]; 3.55 µM (active) in [3]; 63.1 µM (active) in test [4]; 20 µM (active) in test [5]. The Potency result in test [6] was “inactive”.

Turning to `COc1ccc(-c2nc(C(=O)N3CCN(C)CC3)sc2-c2ccc(OC)cc2)cc1`, the Potency in test [7] was over 46 µM; with Furin (Homo sapiens), 13.5 µM (active); in [2] it was 24.1 µM (active); in test [11], 26.7 µM (active). For the same molecule, the Potency entry in test [8], in test [9], in test [10], in [3], in [12] and in test [13] was “inactive” in each case. The Potency result in test [15] was “inactive”. Also, the molecule was called inactive in [14].

Take `O=C(Nc1ccccc1)c1ccc2c(O)c(S(=O)(=O)c3ccc(Cl)cc3)c(=O)[nH]c2c1`: the Potency entry (in the test with Furin (Homo sapiens); in test [16]) was “inactive” each time. The Potency is 22.4 µM (active) in test [1], 14.1 µM (active) in [3] and 398 µM (active) in test [4].

For the molecule `O=C(O)c1ccc2c(ccc3nn(-c4ccc(/C=C/c5ccc(-n6nc7ccc8cc(C(=O)O)ccc8c7n6)cc5[S+](=O)([O-])[O-])c([S+](=O)([O-])[O-])c4)nc32)c1`, the Potency entry (in the test with Furin (Homo sapiens); in [4]; in [6]) was “inactive” each time. Besides, the Potency in test [1] is 2.82 µM (active); in [16] it was 4.47 µM (active); in test [3], 6.31 µM (active); in [5], 12.6 µM (active).

Regarding `O=c1cc(-c2cc(O)c(O)c(O)c2)oc2cc(O)cc(O)c12`, the Potency in test [17] is 20 µM (active); in [19] it was 35.5 µM (active); in test [1] it was 44.7 µM (active); in test [3] it was 31.6 µM (active); in test [4], 63.1 µM (active). Moreover, the Potency result (in test [9]; with Furin (Homo sapiens); in test [16]; in [5]; in test [6]) was “inactive” throughout. Also, the result in test [18] was inactive.

Regarding `O=C(O)CSc1nc2ccc(NC(=O)COc3ccc(Cl)cc3)cc2s1`, the Potency is 11.2 µM (active) in [20]; 31.6 µM (active) in test [1]; 20 µM (active) in test [3]; 25.1 µM (active) in test [4]; 28.2 µM (active) in [5]. In addition, the Potency result (with Furin (Homo sapiens); in [16]; in [6]) was “inactive” in each case.

For the molecule `COC(=O)[C@H](Cc1ccc(OC)cc1)NC(=O)[C@H]1CN(S(=O)(=O)c2ccccc2)CCN1S(=O)(=O)c1ccccc1`, the Potency result (in the test with Furin (Homo sapiens); in test [2]; in test [21]; in test [6]) was “inactive” each time.

As to `N#C/C(=C\c1ccc(Br)cc1)c1nc(-c2cc3cc(Br)ccc3oc2=O)cs1`, the Potency entry (with Furin (Homo sapiens); in [2]; in test [21]; in test [6]) was “inactive” in each case.

Consider `COc1ccc(-c2nc3cc(F)ccc3s2)cc1OC`, for which the Potency with Furin (Homo sapiens) was 3.43 µM (active). In addition, the activity, negative = inhibition in test [21] is -4.14% [at 5.51 µM]. Further, the activity change, negative = inhibition in test [3] is -16.8% [at 12.7 µM]. Moreover, the activity change, negative = cytotoxicity in test [12] is 0.919% [at 4.93 µM]. Besides, the Potency result in [6] was “inactive”.
